Screening results from PubChem.
Mot1-301 SUMO = blocks SUMOylation pathway, rescuing yeast Mot1-301 growth. growth rescue, % at 18.8 µM. hit rate 1% among 320,000. AID 2716. S. cerevisiae Mot1-301 growth rescue, ATP luminescence, 38.5C; percent above DMSO median, 100 means doubled;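 active = every valid replicate shows activation above 250% relative to neutral control wells; inactive = the rest, any valid replicate at or below 250%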
Calb FLC = affects C. albicans growth with fluconazole; C. albicans CaCi-2 (fluconazole-resistant clinical isolate) + fluconazole, Alamar Blue growth, 48 h; growth inhibition, % (no concentration beside the values); hit rate 0.57% among 300,000; AID 1979;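 active = growth inhibition above about 58% in most replicates, limit read from the data, passing the limit was not always enough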;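 note: all wells also contain fluconazole at 8 µg/ml as a sub-toxic cotreatment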
FAS-TE inh = inhibitors of human fatty acid synthase thioesterase domain; P49327; recombinant FAS-TE, OMFH fluorogenic substrate, fluorescence endpoint; inhibition, % at 15 µM; hit rate 0.67% among 360,000;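 active = compounds whose normalised, plate-corrected inhibition of enzyme fluorescence in the single-dose primary screen is 50% or more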
NadD inh = inhibitors of Staphylococcus aureus NadD; purified NadD enzyme, colorimetric absorbance read-out; hit rate 0.78% among 360,000; inhibition, % at 20 µM; in the data active = inhibition above about 26%
ATG4B inh = blocks human ATG4B protease cleavage of LC3 substrate. Q9Y4P1. ATG4B cleavage of LC3-PLA2, NBD-HPC fluorescence, 1 h. inhibition, % at 8.33 µM. hit rate 0.51% among 340,000. AID 504462; in the data active = inhibition above about 40%
Target sequence (Q9Y4P1 whole entry, looked up): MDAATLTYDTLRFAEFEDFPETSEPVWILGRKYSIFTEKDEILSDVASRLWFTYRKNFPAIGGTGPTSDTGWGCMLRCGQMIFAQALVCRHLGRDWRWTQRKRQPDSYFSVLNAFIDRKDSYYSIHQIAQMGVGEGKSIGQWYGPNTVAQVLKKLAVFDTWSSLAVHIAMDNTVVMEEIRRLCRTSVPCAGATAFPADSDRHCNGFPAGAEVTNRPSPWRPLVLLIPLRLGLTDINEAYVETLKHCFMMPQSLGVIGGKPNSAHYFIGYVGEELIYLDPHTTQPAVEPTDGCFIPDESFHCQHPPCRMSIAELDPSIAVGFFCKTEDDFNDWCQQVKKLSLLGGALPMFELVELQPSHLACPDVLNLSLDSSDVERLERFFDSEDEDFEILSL
NadD conf = NadD (S. aureus) inhibition, single concentration confirmation | AID 624309 | inhibition, % at 20 µM | purified S. aureus NadD, colorimetric enzyme assay | shares compounds with NadD inh | hit rate 13% among 2,000; in the data active = inhibition mostly above about 42%, no sharp cut-off; inactive = mostly below about 42%
Of the large screens only hits and unclear results are named; the others gave an inactive call (follow-up assays come after a bar, where shown). Compounds with a hit are over-represented: about 3.1% of the library has one in this group of screens.

CCCSc1nc(N2CCOCC2)c2c(c1C#N)CCCC2	none
O=C(Nc1ccc(N2CCCC2)cc1)c1cc(Br)ccc1Cl	NadD inh 41.3 | NadD conf 54.9
CCOc1ccccc1C(=O)OCC(=O)NCc1ccc2c(c1)OCO2	none (no result: Calb FLC)
Cc1cc(C)c2sc(NNC(=O)c3ccc(S(=O)(=O)N4CCc5ccccc5C4)cc3)nc2c1	NadD inh 63.7 | NadD conf 55.6
COc1ccc(/C=N/NC(=O)c2nnn(-c3nonc3N)c2-c2cccc(OC)c2)cc1	none
CO/C=C\C=C/c1nnn(-c2ccc(Cl)cc2)n1	none
COc1ccc(-c2cc(C(=O)Nc3ccc(S(=O)(=O)Nc4onc(C)c4C)cc3)c3ccccc3n2)cc1	NadD inh 28.8 | NadD conf 65.7
O=C(Cn1ccc(NC(=O)OCc2ccccc2)nc1=O)NCc1ccc2c(c1)OCO2	none (no result: Calb FLC)
CC1=CSC2=NC(=O)/C(=C\c3cccn3-c3ccccc3)C(=N)N12	none
O=C1[C@@H](Oc2ccccc2)[C@@H](c2cccnc2)N1c1ccccc1	none (no result: Mot1-301 SUMO, Calb FLC)
c1ccc(-c2ccc(CN3C[C@@H]4C(c5ccccc5)C5(c6cccnc6)CC4(C5)[C@H]3c3ccccc3)cc2)cc1 (stereo not given in full)	NadD inh 52 | NadD conf inactive
CCCC[C@@H]1Cc2[nH][nH]c(=O)c2[C@H](c2ccc(C(C)C)cc2)O1	NadD inh 38.1 (no result: Mot1-301 SUMO, Calb FLC, ATG4B inh) | NadD conf inactive
COc1ccc(-c2nc(C#N)c(N3CCCCC3)o2)cc1	none
CCOc1ccc(CCN2C(=S)N([C@@H](Cc3ccc(O)cc3)CN3CCC[C@@H]3CN3C(=S)NC[C@@H]3CC(C)C)C[C@@H]2Cc2ccc(O)cc2)cc1	NadD inh 48.2 (no result: Mot1-301 SUMO, Calb FLC, ATG4B inh) | NadD conf inactive
CCCC(=O)N1CCC1(C)C(=O)Nc1ccc2scnc2c1 (stereo not given)	none (no result: Mot1-301 SUMO, Calb FLC, ATG4B inh)
CC(C)C[C@@H](CN1CCC[C@@H]1CN1C(=S)NC[C@@H]1Cc1ccc(O)cc1)N1C[C@H](Cc2ccc(O)cc2)N(CC2CCCCCC2)C1=S	NadD inh 44.1 (no result: Mot1-301 SUMO, Calb FLC, ATG4B inh) | NadD conf inactive
Cn1cc(/C=C/c2cc[n+](C)cc2)c2cc(F)ccc21	Calb FLC inconclusive
O=C(Nc1ccc(-c2csc(Nc3ccccc3)n2)cc1)c1cc([N+](=O)[O-])cc(C(F)(F)F)c1	NadD inh 32 | NadD conf inactive
COCCCn1c(=O)c2ccccc2n(CC(=O)NC2CCCCC2)c1=O	none
Cc1ccc(C(=O)Nc2ccc(N3CCCC3)cc2)c(C)c1	NadD inh 32.0 | NadD conf inactive
COc1cccc(-n2c(SCC(=O)N3CCc4ccccc43)nnc2-c2c[nH]c3ccccc23)c1	NadD inh 38.4 | NadD conf inactive
CCOc1ccc(CCN2C(=S)N([C@@H](Cc3ccccc3)CN3CCC[C@@H]3CN3C(=S)NC[C@@H]3Cc3ccc(O)cc3)C[C@@H]2CC(C)C)cc1	NadD inh 31.3 (no result: Mot1-301 SUMO, Calb FLC, ATG4B inh) | NadD conf inactive
Cc1ccc(OCC(=O)Nc2nnc(S(=O)(=O)N3CCCCC3)s2)cc1	NadD inh 49 | NadD conf inactive
O=C(CSCc1ccccc1)N/N=C/c1cc2c(cc1Br)OCO2	none
COCCn1c(SCc2nc3scc(-c4ccc(Cl)cc4)c3c(=O)[nH]2)nnc1-c1cccc(C)c1	NadD inh 33 | NadD conf inactive
O=C1CCC(c2ccc3ccccc3c2)O1 (stereo not given)	none (no result: Mot1-301 SUMO, Calb FLC)
COc1cccc(C2c3[nH]c4ccccc4c3C[C@H]3C(=O)N(CCCCCO)CC(=O)N23)c1 (stereo not given in full)	none
COc1ccc(CC(N)c2csc(NC(=O)Nc3ccccc3-c3ccccc3)n2)cc1 (stereo not given)	NadD inh 31.4 (no result: Mot1-301 SUMO, Calb FLC, ATG4B inh) | NadD conf inactive
O=C(O)C1c2ccccc2Cc2ccccc21	none (no result: Mot1-301 SUMO, Calb FLC, ATG4B inh)
CCCCCCCCN1C(=O)[C@H](CC(=O)N2CCN(C(=O)C3CC3)CC2)C[C@@]2(C(=O)OC)CCCCC=C12	none (no result: Mot1-301 SUMO, Calb FLC, ATG4B inh)
COC(=O)c1ccc(OC(=O)CN2C(=O)c3ccccc3C2=O)cc1	none
Cn1cc(CNC(=O)C2CCC(=O)N(Cc3ccc(Cl)cc3)C2)cn1 (stereo not given)	none
O=C(NCc1cccc(Cl)c1)c1ccc(S(=O)(=O)N2CCCCC2)cc1	none (no result: Mot1-301 SUMO, Calb FLC, ATG4B inh)
Cc1[nH]n(-c2ccccc2)c(=O)c1C(C[N+](=O)[O-])c1ccc(F)cc1 (stereo not given)	none
C[C@@H]1CN([C@@H](C)CO)C(=O)CCCn2nncc2CO[C@H]1CN(C)C(=O)Nc1ccccc1F	none (no result: Mot1-301 SUMO, Calb FLC, ATG4B inh)
Cc1ccc(C)c(NC(=O)COC(=O)c2ccc(S(=O)(=O)N3CCCCC3)cc2)c1	NadD inh 31.0 (no result: Calb FLC) | NadD conf inactive
CCOc1cc(/C=C2\N=C(SC)SC2=O)cc([N+](=O)[O-])c1OC(C)=O	NadD inh 46.0 | NadD conf inactive
